The whole screen tested about 330,000 compounds, of which about 4,200 (1.3%) were called active. Entries that show only a call come without a potency. Not shown: some 6% with an inconclusive outcome. This excerpt belongs to a sample that is enriched for actives. Values without a mark were called inactive. Calls follow the shape of the dose curve; as a rule, active = well fitted activation curve with a large enough effect; inconclusive = small, poorly fitted or top-dose-only effect; inactive = no such curve, though single readings can be large or run the other way.
Assay: qHTS screen for small molecules that induce genotoxicity in human embryonic kidney (HEK293T) cells expressing luciferase-tagged ELG1; also: nearly all actives have a fitted effect of over 60% in size
Conditions: HEK293T ELG1-luciferase reporter, luminescence, 16 h; series mostly up to 46 µM
Outline: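 Quantitative HTS format in 1536-well plates. HEK293T ELG1-luciferase reporter cells receive test compound and are incubated 16 hr at 37 °C, 5% CO2; ONE-Glo added, 30 min room temperature, then luminescence read.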
Potency is read from the fitted curve at half-maximal effect.

| SMILES | Potency | activity change, positive = activation |
| --- | --- | --- |
| CCCSc1nc2sc3c(c2c(=O)n1-c1ccc(OC)cc1)CCN(C)C3 | inactive | – |
| CC1CC(=NNC(=O)C2COc3ccccc3O2)CC(C)(C)C1 (centres undefined) | inactive | – |
| O=C(CSCc1ccccc1)N1CCc2ccccc21 | 2.59 µM (active) | – |
| COc1ccc2nc3n(c(=O)c2c1)-c1ccc(Cl)cc1C(=O)NC3Cc1ccccc1 (centres undefined) | inactive | – |
| O=C(OCCN1C(=O)c2ccccc2C1=O)[C@@H]1CC(O)CN1S(=O)(=O)c1ccccc1[N+](=O)[O-] (some centres undefined) | inactive | – |
| CCOC(=O)COc1cc(O)c2c(=O)cc(-c3ccccc3)oc2c1 | inactive | – |
| COc1ccc(C(=O)CC(=O)c2ccc(C)cc2)c(O)c1 | inactive | – |
| Cc1noc(C)c1S(=O)(=O)N(C)C[C@H]1Oc2ccc(NC(=O)C3CC3)cc2C(=O)N([C@H](C)CO)C[C@@H]1C | inactive | – |
| CCOc1ccc2nc(C(=O)N3CCCC(C)C3)sc2c1 (centres undefined) | 10.3 µM (active) | – |
| O=C(CN1CCN(c2ccccn2)CC1)N1CCc2ccccc21 | inactive | – |
| Cc1ccc2c(c1)C1C[N+](C)(CC(=O)c3ccccc3)CCC1N2C(=O)c1ccccc1Cl (centres undefined) | inactive | – |
| C/C(=N\NC(=O)Cc1ccc(Cl)cc1)c1ccccn1 | 9.2 µM (active) | – |
| COc1ccc(C(=O)NC(=S)Nc2ccc(Cl)cn2)cc1OC | inactive | – |
| C=CCNC(=O)c1csc(-c2ccccc2)n1 | inactive | – |
| O=C1[C@@H](c2ccccc2)[C@@H](c2ccccc2)N1c1cccnc1 | inactive | – |
| Cc1nc2ccc(S(=O)(=O)N(C)CC(=O)NC(C)c3ccccc3)cc2s1 (centres undefined) | inactive | – |
| C=CCNC(=O)c1cc(-c2ccccc2O)on1 | 18.4 µM (active) | – |
| O=c1oc2ccccc2cc1-c1cn(-c2ccccc2)c(=S)[nH]1 | 0.0461 µM (active) | – |
| COc1ccccc1-c1cc(C(=O)N2CCCCC2)no1 | 3.66 µM (active) | – |
| O=C(CNC(=O)c1ccco1)NNC(=O)c1ccc(Br)cc1 | inactive | – |
| C[C@H](CO)N1C[C@H](C)[C@H](CN(C)CC2CC2)Oc2ccc(NC(=O)CCN3CCOCC3)cc2C1=O | inactive | – |
| COc1ccc(S(=O)(=O)N(C)C)cc1NC(=O)CSc1ncccn1 | inactive | – |
| CN1C/C(=C/c2cccs2)C(=O)/C(=C\c2cccs2)C1 | inactive | – |
| CCC(C)c1ccc(NC(=O)COC(=O)C2CCCC2)cc1 (centres undefined) | inactive | – |
| Cc1ccc(C(=O)Nc2ccc(NC(=O)c3cccs3)cc2)c(C)c1 | inactive | – |

| SMILES | Potency | activity change, positive = activation |
| --- | --- | --- |
| Clc1ccc(-n2nnnc2-c2cnc(-c3ccccn3)nc2-c2cccs2)cc1 | inactive | – |
| COc1ccc(S(=O)(=O)N(C)C[C@H]2Oc3c(NC(=O)Nc4ccc5c(c4)OCO5)cccc3C(=O)N([C@H](C)CO)C[C@@H]2C)cc1 | inactive | – |
| Cc1cc(C)nc(Nc2ncn[nH]2)n1 | inactive | – |
| COc1ccccc1OCC(=O)O/N=C(\N)c1ccccn1 | 9.2 µM (active) | – |
| Clc1ccc(-c2csc(-c3ccncc3)n2)cc1 | inactive | – |
| COc1ccc(NC(=O)c2sc(N)nc2-c2ccccc2)cc1 | inactive | – |
| CSc1ccccc1NC(=O)c1cnc2sc(C)cn2c1=O | 3.26 µM (active) | – |
| CN(Cc1ccc(F)cc1)C(=O)CN1C(=O)c2ccccc2S1(=O)=O | inactive | – |
| Oc1cccc2ccc(/C=C/c3ccc(Br)s3)nc12 | 20.6 µM (active) | – |
| O=C(c1ccc(S(=O)(=O)NCc2ccco2)cc1)N1CCN(c2ccccc2)CC1 | inactive | – |
| CCn1nnc2cc(C(=O)Nc3ccc(C(=O)OC(C)C)cc3)ccc21 | inactive | – |
| CCS(=O)(=O)n1nc(-c2ccccc2)nc1SCc1ccccc1 | 10.3 µM (active) | – |
| CN(Cc1cnccn1)C(=O)c1cc(COc2cccc(C(F)(F)F)c2)on1 | inactive | – |
| COc1ccc2sc(-c3ccc(S(C)(=O)=O)cc3)c(C#Cc3cncn3C)c2c1 | inactive | – |
| COc1ccc(NC(=S)N2N=CCC2c2ccccc2)cc1 (centres undefined) | 4.11 µM (active) | – |
| CC(=O)c1ccc(NC(=O)CSc2nc3ccccc3c(=O)n2CCCN2CCOCC2)cc1 | inactive | – |
| Cc1ccc(C(=O)Nc2nnc(-c3cccs3)s2)cc1C | 8.2 µM (active) | – |
| Cc1occc1C(=O)Nc1cccc(S(=O)(=O)N2CCOCC2)c1 | inactive | – |
| Cc1ccc(Br)c(NS(=O)(=O)c2cccc(C(=O)N3CCNC(=O)C3)c2)c1 | inactive | – |
| Cc1cc(O)cc(O)c1C(=O)Cc1cnn(-c2ccccc2)c1 | inactive | – |
| COc1cccc(NC(=O)COc2cccnc2[N+](=O)[O-])c1 | inactive | – |
| Cc1ccc(CNC(=O)Cn2cnc3c(NCc4ccccc4)ncnc32)o1 | inactive | – |
| COc1cccc(C(=O)NCCSc2ccc(Br)cc2)c1 | inactive | – |
| COc1cc(OC)c(C(=O)NNC(=O)c2ccccc2-n2cccc2)cc1OC | inactive | – |
| CC[C@]12c3[nH]c4ccc(Cl)cc4c3CCN1C(=O)[C@@H](CC(=O)NCCN1CCOCC1)C[C@@H]2C(=O)N1CCN(C(=O)C2CC2)CC1 | inactive | – |

| SMILES | Potency | activity change, positive = activation |
| --- | --- | --- |
| CCC1CCCCN1C(=S)NC(=O)c1ccco1 (centres undefined) | inactive | – |
| Nn1c(SCC(=O)Nc2ccc3c(c2)CCC3)nnc1C1CC1 | inactive | – |
| CCCc1cc(C(=O)Nc2ccc(C(=O)OC)cc2)cs1 | inactive | – |
| N#Cc1ccc(C2N=C(c3ccccc3)NO2)cc1 (centres undefined) | 5.17 µM (active) | – |
| COc1ccc(-c2cc(=O)c3c(O)cc(O[C@@H]4O[C@H](CO[C@@H]5O[C@@H](C)[C@H](O)[C@@H](O)[C@H]5O)[C@@H](O)[C@H](O)[C@H]4O)cc3o2)cc1O | inactive | – |
| CCOC(=O)C1=C(C)N(C[C@@H]2CC[C@@H](Cc3ccc(-c4ccccc4)cc3)O2)C(=O)NC1c1ccc([N+](=O)[O-])cc1 (some centres undefined) | inactive | – |
| C[C@]12c3[nH]c4ccc(Cl)cc4c3CCN1C(=O)[C@@H](CC(=O)NCCCn1ccnc1)C[C@@H]2C(=O)N1CCOCC1 | inactive | – |
| CC1O[C@@H](OC2C(O)C(C)O[C@H](OC(=O)[C@]34CCC(C)(C)C[C@H]3C3=CCC5[C@@]6(C)CC(O)C(O[C@@H]7OC(CO)C(O)[C@@H](O)[C@@H]7O)[C@@](C)(C(=O)O)C6CC[C@@]5(C)[C@]3(CO)CC4)C2O[C@H]2OC(C)[C@@H](O[C@@H]3OCC(O[C@@H]4OC(CO)C(O)[C@H](O)C4O)[C@@H](O)[C@@H]3O)[C@H](O)C2O)C(O)C(O)C1O (some centres undefined) | inactive | – |
| COc1ccc(C(=O)Nc2ccccc2C(=O)NCc2ccco2)cc1 | inactive | – |
| C=CCNC(=O)c1ccccc1SCc1c(C)noc1C | inactive | – |
| O=C(CCCOc1ccccc1)NNC(=O)c1ccc(Cl)cc1 | inactive | – |
| COc1cc(OC)cc(C(=O)NCC(=O)OCC(=O)NC(C)CCc2ccccc2)c1 (centres undefined) | inactive | – |
| O=C(COC(=O)c1ccccc1)Nc1ccccc1Sc1ccccc1 | inactive | – |
| CCN(CC)Cc1cc(C(C)=O)ccc1O | inactive | – |
| COc1ccc(CCNC(=O)COC(=O)c2cnc(Cl)c(Cl)c2)cc1 | inactive | – |
| COc1ccc(-c2nc3cc(C)ccn3c2NC2CCCCC2)cc1SC1CCCCC1 | inactive | – |
| CC(=O)c1ccc2c(ccc3ccccc32)c1 | 23.1 µM (active) | – |
| CC[C@]12c3[nH]c4ccc(Cl)cc4c3CCN1C(=O)[C@@H](CC(=O)NCCCOC)C[C@@H]2C(=O)N1CCN(C(=O)c2ccco2)CC1 | inactive | – |
| Nc1c(-c2ccc(F)cc2)cnc2ncnn12 | inactive | – |
| C[C@H](CO)N1C[C@H](C)[C@@H](CN(C)S(=O)(=O)c2ccc(F)cc2)Oc2ccc(NC(=O)CCC(F)(F)F)cc2C1=O | inactive | – |
| CN(C)C(=O)CCc1ccc2c3c([nH]c2c1)[C@]1(CCc2ccccc2)[C@@H](C(=O)N2CCCCC2)C[C@H](CC(=O)NCCC2=CCCCC2)C(=O)N1CC3 | inactive | – |
| CCOC(=O)c1ccc(NC(=O)CNC(=O)c2ccco2)cc1 | inactive | – |
| Cc1cc(C(=O)COC(=O)C2CC2)c(C)n1-c1ccc(F)cc1 | 2.59 µM (active) | – |
| O=C(Nc1ccn(Cc2ccccc2F)n1)c1ccc(COc2ccc(Cl)cc2Cl)o1 | inactive | – |
| O=C(N[C@H]1C/C=C\C(c2cccc(F)c2)N(Cc2ccccc2)C(=O)C1)OCC1c2ccccc2-c2ccccc21 (some centres undefined) | inactive | – |

| SMILES | Potency | activity change, positive = activation |
| --- | --- | --- |
| COc1ccc2oc(-c3cccc(NC(=O)CSc4ccc(Cl)cc4)c3)nc2c1 | inactive | – |
| Cc1ccc(C(=O)CSc2ccccc2C(=O)O)cc1 | – | 12.5% [at 9.26 µM] |
| CC(Oc1ccc2c(-c3ccccc3)cc(=O)oc2c1)C(=O)NC(Cc1c[nH]c2ccccc12)C(=O)O (centres undefined) | inactive | – |
| O=C1/C(=C\Nc2ccccc2)CCN1c1ncccn1 | 11.6 µM (active) | – |
| O=C1c2ccccc2[C@@H]2C[C@@H](O)[C@H](Nc3ccccc3Cl)CCN12 | inactive | – |
| O=C(Nc1ccc(NC(=O)c2cccs2)cc1)c1ccc2ccccc2c1 | inactive | – |
| Cc1cc(C)c2nc(NC(=O)C3CCCO3)sc2c1 (centres undefined) | 3.55 µM (active) | – |
| C/C(=N\NC(=O)c1ccccc1F)c1ccccn1 | 3.66 µM (active) | – |
| C[C@H]1CN([C@@H](C)CO)C(=O)Cc2cc(NC(=O)Cc3ccccc3)ccc2O[C@H]1CN(C)S(=O)(=O)c1cccs1 | inactive | – |
| O=C(COC(=O)c1ccc(F)c(S(=O)(=O)N2CCOCC2)c1)NCc1ccc2c(c1)OCO2 | inactive | – |
| CCn1c2ccc(F)cc2c2nnc(SCCN3CCOCC3)nc21 | inactive | – |
| Cn1c(N)c(C(=O)COC(=O)c2cccc(S(=O)(=O)N3CCOCC3)c2)c(=O)n(C)c1=O | inactive | – |
| CN1CN(C)c2ccc([N+](=O)[O-])c3cccc1c23 | inactive | – |
| C[C@H](CO)N1C[C@H](C)[C@@H](CN(C)C(=O)Nc2ccc3c(c2)OCO3)Oc2c(cccc2N(C)C)C1=O | inactive | – |
| O=C(NCC#CCSc1nnc(-c2cccc3ccccc23)o1)c1cccs1 | inactive | – |
| O=C(Nc1cccc(NC(=O)c2cccc(F)c2)c1)c1ccccc1 | inactive | – |
| Clc1ccc2nc(CSc3ccccc3)cn2c1 | 0.82 µM (active) | – |
| Nc1ncc(-c2cc3ccccc3oc2=O)s1 | 2.59 µM (active) | – |
| C=CC[C@H](CC(=O)NCCO)C(=O)N[C@@H](COC(=O)[C@@H](CC=C)Cc1ccc(F)cc1)Cc1c[nH]c2ccccc12 | inactive | – |
| CCN([C@H](CO)C(C)C)S(=O)(=O)c1ccccc1Br | inactive | – |
| COc1ccc(OCC(=O)Nc2nnc(-c3ccco3)s2)cc1 | inactive | – |
| O=C(c1ccc(F)cc1)n1c(=S)nc2ccccn21 | 0.651 µM (active) | – |
| Cc1ccc(-n2c(C)cc(C(=O)CN3C(=O)C(=O)N(C4CCCC4)C3=O)c2C)cc1 | inactive | – |
| O=C(CSc1ccsc1[N+](=O)[O-])N1CCCCC1 | inactive | – |
